# Experimental data as given in PMC9911399, “Two distinct binding modes provide the RNA-binding protein RbFox with extraordinary sequence specificity”.
# Residue numbers refer to the chain shown, from its start. In all, about 16,000 sequences were measured (“ka relative to ugcaugu”: median about 0.0091, highest 2% from about 0.032 on). This excerpt belongs to a sample that is enriched for the highest values.
# T1: RBFOX1 RRM (Homo sapiens, UniProt Q9NWB1 109-208)
# T1 sequence: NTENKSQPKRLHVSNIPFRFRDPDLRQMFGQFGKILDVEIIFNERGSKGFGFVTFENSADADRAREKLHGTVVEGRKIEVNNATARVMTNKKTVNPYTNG
# B1: UUUUCUC (DNA:RNA)
# RNA: GGGAGACCGGAAUUCAGAUUGUCCUUUUCUCUUAAAUCCCGUCGUAGCCACCA
# DNA 1: CAATCTGAATTCCGGTCTCCC
# DNA 2: TGGTGGCTACGACGGGATT
# B2: UUGUCUC (DNA:RNA)
# RNA: B1 RNA with U27G
# DNA 1: CAATCTGAATTCCGGTCTCCC
# DNA 2: TGGTGGCTACGACGGGATT
# B3: UUCAGGC (DNA:RNA)
# RNA: B1 RNA with U27C, U28A, C29G, U30G
# DNA 1: CAATCTGAATTCCGGTCTCCC
# DNA 2: TGGTGGCTACGACGGGATT
# B4: AGCAUGU (DNA:RNA)
# RNA: GGGAGACCGGAAUUCAGAUUGUCCAGCAUGUUUAAAUCCCGUCGUAGCCACCA
# DNA 1: CAATCTGAATTCCGGTCTCCC
# DNA 2: TGGTGGCTACGACGGGATT
# B5: AUGCUUG (DNA:RNA)
# RNA: B4 RNA with G26U, C27G, A28C, G30U, U31G
# DNA 1: CAATCTGAATTCCGGTCTCCC
# DNA 2: TGGTGGCTACGACGGGATT
# B6: ACCAUGU (DNA:RNA)
# RNA: B4 RNA with G26C
# DNA 1: CAATCTGAATTCCGGTCTCCC
# DNA 2: TGGTGGCTACGACGGGATT
# B7: ACCAUGG (DNA:RNA)
# RNA: B4 RNA with G26C, U31G
# DNA 1: CAATCTGAATTCCGGTCTCCC
# DNA 2: TGGTGGCTACGACGGGATT
# B8: CAGCAUC (DNA:RNA)
# RNA: B1 RNA with U25C, U26A, U27G, U28C, C29A
# DNA 1: CAATCTGAATTCCGGTCTCCC
# DNA 2: TGGTGGCTACGACGGGATT
# B9: CAGCAUG (DNA:RNA)
# RNA: B1 RNA with U25C, U26A, U27G, U28C, C29A, C31G
# DNA 1: CAATCTGAATTCCGGTCTCCC
# DNA 2: TGGTGGCTACGACGGGATT
# B10: AGCCAUG (DNA:RNA)
# RNA: B4 RNA with A28C, U29A, G30U, U31G
# DNA 1: CAATCTGAATTCCGGTCTCCC
# DNA 2: TGGTGGCTACGACGGGATT
# B11: CAGCAUA (DNA:RNA)
# RNA: B1 RNA with U25C, U26A, U27G, U28C, C29A, C31A
# DNA 1: CAATCTGAATTCCGGTCTCCC
# DNA 2: TGGTGGCTACGACGGGATT
# B12: AUGCUGC (DNA:RNA)
# RNA: B4 RNA with G26U, C27G, A28C, U31C
# DNA 1: CAATCTGAATTCCGGTCTCCC
# DNA 2: TGGTGGCTACGACGGGATT
# B13: ACCAUGC (DNA:RNA)
# RNA: B4 RNA with G26C, U31C
# DNA 1: CAATCTGAATTCCGGTCTCCC
# DNA 2: TGGTGGCTACGACGGGATT
# B14: AGCAUUG (DNA:RNA)
# RNA: B4 RNA with G30U, U31G
# DNA 1: CAATCTGAATTCCGGTCTCCC
# DNA 2: TGGTGGCTACGACGGGATT
# B15: AGCAUGG (DNA:RNA)
# RNA: B4 RNA with U31G
# DNA 1: CAATCTGAATTCCGGTCTCCC
# DNA 2: TGGTGGCTACGACGGGATT
# B16: CAACUAC (DNA:RNA)
# RNA: B4 RNA with A25C, G26A, C27A, A28C, G30A, U31C
# DNA 1: CAATCTGAATTCCGGTCTCCC
# DNA 2: TGGTGGCTACGACGGGATT
# B17: UGACGCG (DNA:RNA)
# RNA: B4 RNA with A25U, C27A, A28C, U29G, G30C, U31G
# DNA 1: CAATCTGAATTCCGGTCTCCC
# DNA 2: TGGTGGCTACGACGGGATT
# B18: UACCGAU (DNA:RNA)
# RNA: B4 RNA with A25U, G26A, A28C, U29G, G30A
# DNA 1: CAATCTGAATTCCGGTCTCCC
# DNA 2: TGGTGGCTACGACGGGATT
# B19: GACGCUG (DNA:RNA)
# RNA: B1 RNA with U25G, U26A, U27C, U28G, C31G
# DNA 1: CAATCTGAATTCCGGTCTCCC
# DNA 2: TGGTGGCTACGACGGGATT
# B20: GGAUCUC (DNA:RNA)
# RNA: B1 RNA with U25G, U26G, U27A
# DNA 1: CAATCTGAATTCCGGTCTCCC
# DNA 2: TGGTGGCTACGACGGGATT
# B21: GGGAGUC (DNA:RNA)
# RNA: B4 RNA with A25G, C27G, U29G, G30U, U31C
# DNA 1: CAATCTGAATTCCGGTCTCCC
# DNA 2: TGGTGGCTACGACGGGATT
# B22: CGGAUCU (DNA:RNA)
# RNA: B4 RNA with A25C, C27G, G30C
# DNA 1: CAATCTGAATTCCGGTCTCCC
# DNA 2: TGGTGGCTACGACGGGATT
# B23: GCGGAUC (DNA:RNA)
# RNA: B1 RNA with U25G, U26C, U27G, U28G, C29A
# DNA 1: CAATCTGAATTCCGGTCTCCC
# DNA 2: TGGTGGCTACGACGGGATT
# B24: GGGAAUC (DNA:RNA)
# RNA: B4 RNA with A25G, C27G, U29A, G30U, U31C
# DNA 1: CAATCTGAATTCCGGTCTCCC
# DNA 2: TGGTGGCTACGACGGGATT
# B25: GGGAUCU (DNA:RNA)
# RNA: B4 RNA with A25G, C27G, G30C
# DNA 1: CAATCTGAATTCCGGTCTCCC
# DNA 2: TGGTGGCTACGACGGGATT
# B26: GGAGUCU (DNA:RNA)
# RNA: B4 RNA with A25G, C27A, A28G, G30C
# DNA 1: CAATCTGAATTCCGGTCTCCC
# DNA 2: TGGTGGCTACGACGGGATT
# B27: GGAGAUC (DNA:RNA)
# RNA: B1 RNA with U25G, U26G, U27A, U28G, C29A
# DNA 1: CAATCTGAATTCCGGTCTCCC
# DNA 2: TGGTGGCTACGACGGGATT
# B28: GGAUCUU (DNA:RNA)
# RNA: B1 RNA with U25G, U26G, U27A, C31U
# DNA 1: CAATCTGAATTCCGGTCTCCC
# DNA 2: TGGTGGCTACGACGGGATT
# B29: GGGGAUC (DNA:RNA)
# RNA: B1 RNA with U25G, U26G, U27G, U28G, C29A
# DNA 1: CAATCTGAATTCCGGTCTCCC
# DNA 2: TGGTGGCTACGACGGGATT
# B30: CGGAGUC (DNA:RNA)
# RNA: B4 RNA with A25C, C27G, U29G, G30U, U31C
# DNA 1: CAATCTGAATTCCGGTCTCCC
# DNA 2: TGGTGGCTACGACGGGATT
# B31: GUUAAUC (DNA:RNA)
# RNA: B1 RNA with U25G, U28A, C29A
# DNA 1: CAATCTGAATTCCGGTCTCCC
# DNA 2: TGGTGGCTACGACGGGATT
# Target: T1, RBFOX1 RRM
# Assay: EMSA; HiTS-Eq, 1 nM pool, 10 min; buffer printed only for the single-RNA assays: 10 mM Tris pH 7.5, 150 mM NaCl, 3.4 mM EDTA, 0.001% NP-40, 30 C
# Settings: tags: His6 N-terminal (pET28a); label: 5' 32P
# Method in brief: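 Relative association constants, normalised to the cognate motif, were derived by comparing read counts of each RNA species with those of the control reaction. The RNA sequenced was the free fraction, separated by 8% native PAGE after a 10 min equilibration in 50 µL of 1 nM 5′-radiolabelled RNA (7 randomized nucleotides) with increasing concentrations of purified wild-type or mutant RbFox RRM.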
row,Binder,binding signal
1,B1,0.0162 KA relative to UGCAUGU
2,B2,0.0203 KA relative to UGCAUGU
3,B3,0.0127 KA relative to UGCAUGU
4,B4,0.738 KA relative to UGCAUGU
5,B5,0.0339 KA relative to UGCAUGU
6,B6,0.00472 KA relative to UGCAUGU
7,B7,0.00726 KA relative to UGCAUGU
8,B8,0.0124 KA relative to UGCAUGU
9,B9,0.665 KA relative to UGCAUGU
10,B10,0.0102 KA relative to UGCAUGU
11,B11,0.00331 KA relative to UGCAUGU
12,B12,0.00746 KA relative to UGCAUGU
13,B13,0.00513 KA relative to UGCAUGU
14,B14,0.0104 KA relative to UGCAUGU
15,B15,0.347 KA relative to UGCAUGU
16,B16,0.000393 KA relative to UGCAUGU

row,Binder,binding signal
1,B17,0.0215 KA relative to UGCAUGU
2,B18,0.00545 KA relative to UGCAUGU
3,B19,0.0241 KA relative to UGCAUGU
4,B20,0.0209 KA relative to UGCAUGU
5,B21,0.0339 KA relative to UGCAUGU
6,B22,0.0232 KA relative to UGCAUGU
7,B23,0.00958 KA relative to UGCAUGU
8,B24,0.0328 KA relative to UGCAUGU
9,B25,0.0381 KA relative to UGCAUGU
10,B26,0.0284 KA relative to UGCAUGU
11,B27,0.0208 KA relative to UGCAUGU
12,B28,0.0133 KA relative to UGCAUGU
13,B29,0.0348 KA relative to UGCAUGU
14,B30,0.0303 KA relative to UGCAUGU
15,B31,0.00989 KA relative to UGCAUGU
